Assay results taken from PubChem BioAssay (NCI).
This is part of a sample that, as a whole, favours compounds with a hit. Of some 83,000 tested, about 20% had one in any assay.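 For each line, cells grew in 96-well plates with the test compound present at a single concentration for 48 hours.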 Values without a mark were called inactive. Active and inactive are the calls of the source. The calls were made as follows: active = growth percent below 10; inactive = the rest.

test system: MDA-MB-468 breast; test: NCI-60 one-dose screen, 48 h (100 = growth as untreated, 0 = no growth, -100 = all killed); conditions: 10 µM unless noted

In the case of COC(=O)CCc1c[nH]c2ccc(N(CCCl)CCCl)cc12, the growth is reported as 8.73% (active).

Point of comparison: C[C@]12CCc3sc(-c4ccccc4O)nc3C1=CC[C@@H]1[C@@H]2CC[C@]2(C)C(=O)CC[C@@H]12, growth 106%. Against it:
- OCCNC1CCCCC1 — higher, 109%
- CCOC(=O)P(=O)(OCC)OCC — higher, 110%
- Cn1cc(-c2csc(-c3cn(CCN4CCOCC4)c4ccc(F)cc34)n2)c2cccnc21 — lower, 13.9%
- CCOC(=S)S[C@H]1C[C@@H]2[C@H](CC[C@]3(C)C(=O)CC[C@@H]23)[C@@]2(C)CCC(=O)C=C12 — lower, 101%
